According to the supplement of paper PMC9694430:
Structures can show the parent of a compound that is named as a salt.

Experiments:
Assay in all cases: thermal shift delta Tm vs DMSO control; higher = stronger stabilization (binding)
Details in all cases: 12.5 µM; protein concentration 2 µM
LOC_OS01G57100-cb003 = system: LOC_OS01G57100-cb003
Summary of the method: (§1)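 Thermal shift values come from differential scanning fluorimetry on purified rice kinase domains made in E. coli, with melting temperatures obtained from Boltzmann fits. Samples of 19.5 μl held 2 μM kinase, 100 mM potassium phosphate pH 7.5, 150 mM NaCl, 10% glycerol, 5 × SYPRO Orange and compound in DMSO, and were heated from 25°C to 95°C at 0.05°C/s. Each shift is a triplicate mean relative to the DMSO-only protein sample.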

LOC_OS01G60330-cb001 = system: LOC_OS01G60330-cb001
Summary of the method: as §1

LOC_OS01G60700-cb002 = system: LOC_OS01G60700-cb002
Summary of the method: as §1

LOC_OS01G63280-cb003 = system: LOC_OS01G63280-cb003
Summary of the method: as §1

LOC_OS01G67340-cb003 = system: LOC_OS01G67340-cb003
Summary of the method: as §1

LOC_OS01G70970-cb002 = system: LOC_OS01G70970-cb002
Summary of the method: as §1

LOC_OS02G07810-cb001 = system: LOC_OS02G07810-cb001
Summary of the method: as §1

LOC_OS02G08530-cb003 = system: LOC_OS02G08530-cb003
Summary of the method: as §1

LOC_OS02G14120-cb001 = system: LOC_OS02G14120-cb001
Summary of the method: as §1

LOC_OS02G17970-cb001 = system: LOC_OS02G17970-cb001
Summary of the method: as §1
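Further: purified Escherichia coli-expressed rice kinase domain construct.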

| Structure (SMILES) | thermal shift delta Tm (LOC_OS01G57100-cb003) | thermal shift delta Tm (LOC_OS01G60330-cb001) | thermal shift delta Tm (LOC_OS01G60700-cb002) | thermal shift delta Tm (LOC_OS01G63280-cb003) | thermal shift delta Tm (LOC_OS01G67340-cb003) | thermal shift delta Tm (LOC_OS01G70970-cb002) | thermal shift delta Tm (LOC_OS02G07810-cb001) | thermal shift delta Tm (LOC_OS02G08530-cb003) | thermal shift delta Tm (LOC_OS02G14120-cb001) | thermal shift delta Tm (LOC_OS02G17970-cb001) |
| --- | --- | --- | --- | --- | --- | --- | --- | --- | --- | --- |
| NC(=O)c1cnc2[nH]ccc2c1N[C@@H]1[C@@H]2CC3C[C@H]1C[C@@](O)(C3)C2 | 0.13 °C | 10.2 °C | 1.43 °C | 3.87 °C | 3.53 °C | 6.42 °C | 0.39 °C | 3 °C | 6.44 °C | 0.82 °C |
| Nc1ncccc1-c1nc2ccc(-c3ccccc3)nc2n1-c1ccc(C2(N)CCC2)cc1 [Miransertib (ARQ 092) HCl] | -0.19 °C | 0.58 °C | -0.42 °C | -0.11 °C | 0.08 °C | 0.38 °C | -1.04 °C | 0.49 °C | 1.05 °C | -0.46 °C |
| Nc1nc(N)c2nc(-c3cccc(O)c3)c(-c3cccc(O)c3)nc2n1 | 2.01 °C | 3.89 °C | 1.27 °C | 0.44 °C | -0.24 °C | 0.19 °C | 1.52 °C | 0.91 °C | 1.95 °C | 1.03 °C |
| CC(C)(C)NS(=O)(=O)c1cncc(-c2cc(F)c3nc(N)nn3c2)c1 | 1.55 °C | 0.87 °C | 1.82 °C | 0.83 °C | 0.93 °C | 0.9 °C | 1.06 °C | 0.86 °C | -0.33 °C | 2.29 °C |
| C=CC(=O)Nc1cccc(Oc2nc(Nc3ccc(N4CCN(C)CC4)cc3)ncc2Cl)c1 | -0.75 °C | 1.82 °C | 0.8 °C | 0.27 °C | -0.1 °C | 3.9 °C | 0.94 °C | 2.58 °C | 8.31 °C | 0 °C |
